Bioassay records as filed in PubChem BioAssay.
VDR inhibitor: inhibitors of human vitamin D receptor; actives 0.93% (n = 400,000); P11473; Potency, µM, for the others: max response, negative = inhibition, most hits filed as inhibitors; VDR-SRC2-3 peptide fluorescence polarization, 2 h
Target sequence (P11473 whole entry, looked up): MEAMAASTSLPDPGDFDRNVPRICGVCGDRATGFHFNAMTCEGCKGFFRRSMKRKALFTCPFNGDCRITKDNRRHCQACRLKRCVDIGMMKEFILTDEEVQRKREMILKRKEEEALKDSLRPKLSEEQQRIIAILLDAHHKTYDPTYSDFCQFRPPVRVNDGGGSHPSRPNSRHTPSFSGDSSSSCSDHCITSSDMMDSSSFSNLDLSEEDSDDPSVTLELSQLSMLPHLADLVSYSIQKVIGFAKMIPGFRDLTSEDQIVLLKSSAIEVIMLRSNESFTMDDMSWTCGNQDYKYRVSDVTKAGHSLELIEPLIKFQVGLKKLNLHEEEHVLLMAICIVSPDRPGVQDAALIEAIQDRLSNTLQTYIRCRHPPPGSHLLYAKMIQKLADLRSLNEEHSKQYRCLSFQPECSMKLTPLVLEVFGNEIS
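Two reagent solutions held at 4 deg C in the dark were dispensed, compounds pinned at 23 nl, and the mixture incubated 2 h at room temperature. Read-out: fluorescence polarization of VDR–SRC2-3 peptide binding.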
Tau ThT inhib: tau fibrillization inhibition (ThT binding); P10636; recombinant tau K18 P301L, heparin-induced fibrillization, ThT fluorescence; Potency, µM (series often up to 57.4 µM), for inactives: top-dose activity, negative = inhibition, hits mostly inhibitors; actives 2.1% (n = 270,000); AID 1460; further: nearly all actives have a fitted effect of over 55% in size
Target sequence (P10636 561-689 P618L limits assumed): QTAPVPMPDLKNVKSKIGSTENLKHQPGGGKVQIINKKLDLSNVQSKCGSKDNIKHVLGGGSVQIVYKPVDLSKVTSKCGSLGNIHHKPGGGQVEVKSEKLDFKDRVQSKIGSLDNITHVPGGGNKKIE
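Heparin-induced fibrillization of the P301L-mutant K18 repeat-domain fragment of human tau was followed by ThT binding in quantitative high-throughput format.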
Tau FP inhib: blocks human tau fibril formation measured by polarization; AID 1468; K18 P301L tau heparin fibrillization, Alexa594 FP, 6 h; Potency, µM (titrated, usually from 57.7 µM), for the others: top-dose activity, negative = inhibition, usual class: inhibitors; actives 0.39% (n = 280,000); further: nearly all actives have a fitted effect of over 55% in size
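K18 P301L tau (15 uM unlabeled/0.24 uM Alexa 594-labeled, final) + compound + heparin 20 uM final; 100 mM NaOAc pH 7; 6 hr 37 C; ThT 30 uM final added, 1 hr RT; FP ex 555/em 632 nm.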
Tau fluor cs: counter-screen for tau fibril formation inhibitors | actives 0.93% (n = 280,000) | tau K18 P301L Alexa594 fluorescence, heparin fibrillization | AID 1463 | Potency, µM (top dose mostly 57.7 µM), for the others: at the highest dose activity change, negative = decrease; further: nearly all actives have a fitted effect of over 55% in size
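Human tau K18 P301L (15 uM unlabeled, 0.24 uM Alexa 594-labeled) in 100 mM sodium acetate pH 7 with 20 uM heparin, 6 hr at 37 C. ThT 30 uM added, 1 hr ambient; Alexa 594 FP and total fluorescence read at 555/632 nm.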
PLK1 PBD block: PLK1 (human) polo-box domain binding inhibition; Plk1 PBD binding of FITC phosphopeptide, fluorescence polarization; Potency, µM, for inactives: max response, negative = inhibition, most hits filed as inhibitors; actives 2.8% (n = 360,000); further: series mostly up to about 57 µM; nearly all actives have a fitted effect of over 65% in size
Sfp inh: inhibitors of Bacillus subtilis Sfp phosphopantetheinyl transferase; Q9F4F7; Biochemical Sfp PPTase activity, qHTS; Potency, µM, inactives show largest response in the series, negative = inhibition, hits mostly inhibitors; actives 3.5% (n = 310,000); AID 1490;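 further: the enzyme is Sfp with the accession as filed and its product quenches rhodamine fluorescence; 0% = enzyme reaction without inhibitor and -100% = no enzyme wells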
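Fluorescence-quenching assay with 15 nM Sfp, 5 uM rhodamine-CoA and 12.5 uM BHQ-2-labelled ybbR peptide in pH 7.6 Hepes/MgCl2 buffer. Enzyme was pre-incubated with compound for 15 min at room temperature. Rate was taken from the 30-min fluorescence change (525/598 nm).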
An asterisk follows results filed as active; [ ] = another dose, or the depositor's remark. A selection: hits, their analogues and other compounds. The true share with any hit is near 6%. The call rests on the fitted dose curve; in most records, active means well fitted curve in the direction sought with a large enough effect; inconclusive means small, poorly fitted or top-dose-only effect, or another doubt; inactive means no such curve, though single readings can be large; an effect the other way counts as inactive or inconclusive. Unless noted, on the % scale 0 is the no-effect control and ±100 the full control effect; potency means the concentration at half of the fitted maximal effect.

How did CN(C)c1ccc(C(=O)C=Cc2ccc([N+](=O)[O-])cc2)cc1 do in these assays?
PLK1 PBD block: 0%

What do the screens show for `Cn1c(-c2sc3cc(C(F)(F)F)cnc3c2-c2cccnc2)n[nH]c1=S`?
VDR inhibitor: -13%; Tau ThT inhib: -11%; Tau FP inhib: 1%; Tau fluor cs: -6%; PLK1 PBD block: 24µM*; Sfp inh: -29%

Results for N=C1/C(=C\c2ccc(SCc3ccccc3)o2)C(=O)N=C2SC=NN12 ?
VDR inhibitor: inconclusive; Tau ThT inhib: 8.9µM*; Tau FP inhib: inconclusive; Tau fluor cs: -19%; PLK1 PBD block: -18%; Sfp inh: 5%

What do the screens show for `COc1ccc(COC(=O)N/N=C2/C[C@@H](O)[C@@H](O)[C@@H]3[C@@H]4C(=O)N(C5CCCCC5)C(=O)[C@H]4CC[C@H]23)cc1`?
Tau ThT inhib: -9%[11.5 µM]; Tau FP inhib: -4%[11.6 µM]; Tau fluor cs: -3%[11.6 µM]; Sfp inh: -1%

What do the screens show for `Cn1ccc(C(=O)Nc2sc3c(c2C(N)=O)CCCCC3)n1`?
VDR inhibitor: 3%; PLK1 PBD block: inconclusive; Sfp inh: 32µM*

How did Cc1cc([N+](=O)[O-])cc(/C=N\NC(=O)C2COc3ccccc3O2)c1O (centres undefined) do in these assays?
VDR inhibitor: -10%; Tau ThT inhib: 13µM*; Tau FP inhib: 9%; Tau fluor cs: inconclusive; PLK1 PBD block: -4%; Sfp inh: 20%

How did CCCc1nnc(SCc2ccc(OC)cc2)n1N do in these assays?
VDR inhibitor: 25µM*; Tau ThT inhib: 1%; Tau FP inhib: 7%; Tau fluor cs: 9%; PLK1 PBD block: 21µM*; Sfp inh: 13%

Results for Cc1ccc(Nc2nc(-c3sc(NC(=O)c4cccc(Cl)c4)nc3C)cs2)cc1 ?
Tau ThT inhib: inconclusive; Tau FP inhib: inconclusive; Tau fluor cs: inconclusive; Sfp inh: -3%

How did O=C(CSc1nnc(-c2ccccc2)c(-c2ccccc2)n1)NCCc1ccccc1 do in these assays?
VDR inhibitor: 7%; Tau ThT inhib: -6%; Tau FP inhib: 1%; Tau fluor cs: -16%

How did O=C1SC(SCc2ccccc2Cl)=N/C1=C\c1ccc(C(=O)O)cc1 do in these assays?
VDR inhibitor: inconclusive; Tau ThT inhib: inconclusive; Tau FP inhib: -8%; Tau fluor cs: -8%; PLK1 PBD block: 17µM*; Sfp inh: -49%

What do the screens show for `CCOC(=O)C1=C(C)NC(=O)NC1c1c(C)nn(-c2ccccc2)c1Cl` (centres undefined)?
VDR inhibitor: -10%; Tau ThT inhib: -3%; Tau FP inhib: -9%; Tau fluor cs: -4%; PLK1 PBD block: -6%; Sfp inh: 20µM*

What do the screens show for `CCc1cccc(NS(=O)(=O)c2ccc(-n3cccn3)cc2)c1`?
VDR inhibitor: -19%; Tau ThT inhib: 5%; Tau FP inhib: inconclusive; Tau fluor cs: inconclusive; PLK1 PBD block: 30µM*; Sfp inh: 15%

How did Cc1ccn2c(NC3CCCC3)c(-c3cccs3)nc2c1 do in these assays?
VDR inhibitor: 40µM*; Tau ThT inhib: inconclusive; Tau FP inhib: 6%; Tau fluor cs: -26%; PLK1 PBD block: 4.2µM*; Sfp inh: -19%

What do the screens show for `CCSc1nc(=S)cc(C)[nH]1`?
VDR inhibitor: 79µM*; Tau ThT inhib: inconclusive; Tau FP inhib: inconclusive; Tau fluor cs: -18%; PLK1 PBD block: 27µM*; Sfp inh: 22µM*

How did CC(=O)Nc1nc(N2C(=O)c3ccccc3C2=O)n(-c2ccccc2)n1 do in these assays?
VDR inhibitor: -10%; Tau ThT inhib: 11%; Tau FP inhib: 0%; Tau fluor cs: -1%; PLK1 PBD block: -11%; Sfp inh: 8.9µM*

What do the screens show for `CCOc1ccc2nc3sc(C(=O)N4CCN(C)CC4)c(N)c3cc2c1`?
VDR inhibitor: -5%; Tau ThT inhib: 13µM*; Tau FP inhib: 9%; Tau fluor cs: inconclusive; PLK1 PBD block: inconclusive; Sfp inh: -10%

How did COc1cccc(NC(=O)c2cnc(NS(=O)(=O)c3ccccc3)nc2)c1 do in these assays?
PLK1 PBD block: 1%

Results for N=C1SCC(=O)N1c1ccccc1Cl ?
VDR inhibitor: -16%; PLK1 PBD block: -16%; Sfp inh: 8%

What do the screens show for `COc1ccccc1N1CCN(Cc2ccco2)CC1`?
VDR inhibitor: -2%; Tau ThT inhib: inconclusive; Tau FP inhib: 3%; Tau fluor cs: -14%; PLK1 PBD block: -1%; Sfp inh: -24%

How did COc1ccc(C2=CC3=C(Br)C(=O)C(C)(OC(=O)c4cnc5ccccc5n4)C(=O)C3=CO2)cc1 (centres undefined) do in these assays?
VDR inhibitor: 0%; Tau ThT inhib: inconclusive; Tau FP inhib: inconclusive; Tau fluor cs: inconclusive; Sfp inh: -2%

Results for COc1ccc(/C=C2\N=C(c3ccc(C)cc3)OC2=O)cc1 ?
VDR inhibitor: inconclusive; PLK1 PBD block: -7%; Sfp inh: 17%

What do the screens show for `CCOC(=O)C1=CCC(c2cccc(C)c2)N(S(=O)(=O)c2ccc(C)cc2)C1` (centres undefined)?
PLK1 PBD block: -13%

What do the screens show for `CCCCC(=O)Nc1ncc2c(n1)CC(C)(C)CC2=O`?
VDR inhibitor: -2%; Tau ThT inhib: 1%; Tau FP inhib: 6%; Tau fluor cs: 0%; PLK1 PBD block: -8%; Sfp inh: 19%

How did CC(=O)Oc1ccc2nonc2c1OC(C)=O do in these assays?
VDR inhibitor: 1.4µM*

Results for COc1ccc(C(C)=O)cc1Cn1cnc2c(cnn2C)c1=O ?
VDR inhibitor: inconclusive; Tau ThT inhib: -5%; Tau FP inhib: -2%; Tau fluor cs: -8%; PLK1 PBD block: 19µM*; Sfp inh: 3%

Results for CCOc1ccc(NC(=O)CSc2nccn(-c3ccc4c(c3)OCCO4)c2=O)cc1 ?
VDR inhibitor: -17%; PLK1 PBD block: -15%

Results for O=C(N/N=C/C(Cl)=C/c1ccc([N+](=O)[O-])cc1)C(=O)Nc1ccc(C(=O)O)cc1 ?
VDR inhibitor: inconclusive; Tau ThT inhib: 3.5µM*; Tau FP inhib: 0%; Tau fluor cs: -28%; PLK1 PBD block: 30µM*; Sfp inh: inconclusive
